Laboratory results taken from the supplement of paper PMC11732987, “Enantioselective OTUD7B fragment discovery through chemoproteomics screening and high-throughput optimisation” (Communications Chemistry, 2025).

What was measured:
Assay in all cases: log2 ratio of Biotin-Ahx-Ub-VS probe labelling (fragment/DMSO); higher = less target engagement (more negative = stronger competition), active = hit call of the paper (q ≤ 0.05, log2 ratio ≤ -1)
Conditions in all cases: compound concentration: 200 uM; treatment time: 3 h
USP34 = USP34 (UniProt Q70CQ2)
Procedure, shortened: (§1)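 HEK293T lysate in Tris/CHAPS/IGEPAL buffer with protease inhibitors (495 µg per sample) was given fragment at 200 µM or vehicle for 3 h, in triplicate. It then received Biotin-Ahx-Ub-VS at 0.5 µM final for 1 h. Labelled DUBs were NeutrAvidin-enriched, digested with LysC and trypsin, and run by diaPASEF LC-MS/MS. Values are average log2 fragment/vehicle ratios by unpaired t-test on global-median-normalised Spectronaut quantities of proteins with ≥2 unique peptides.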

USP36 = target: T1, USP36 (UniProt Q9P275)
T1 sequence (whole entry): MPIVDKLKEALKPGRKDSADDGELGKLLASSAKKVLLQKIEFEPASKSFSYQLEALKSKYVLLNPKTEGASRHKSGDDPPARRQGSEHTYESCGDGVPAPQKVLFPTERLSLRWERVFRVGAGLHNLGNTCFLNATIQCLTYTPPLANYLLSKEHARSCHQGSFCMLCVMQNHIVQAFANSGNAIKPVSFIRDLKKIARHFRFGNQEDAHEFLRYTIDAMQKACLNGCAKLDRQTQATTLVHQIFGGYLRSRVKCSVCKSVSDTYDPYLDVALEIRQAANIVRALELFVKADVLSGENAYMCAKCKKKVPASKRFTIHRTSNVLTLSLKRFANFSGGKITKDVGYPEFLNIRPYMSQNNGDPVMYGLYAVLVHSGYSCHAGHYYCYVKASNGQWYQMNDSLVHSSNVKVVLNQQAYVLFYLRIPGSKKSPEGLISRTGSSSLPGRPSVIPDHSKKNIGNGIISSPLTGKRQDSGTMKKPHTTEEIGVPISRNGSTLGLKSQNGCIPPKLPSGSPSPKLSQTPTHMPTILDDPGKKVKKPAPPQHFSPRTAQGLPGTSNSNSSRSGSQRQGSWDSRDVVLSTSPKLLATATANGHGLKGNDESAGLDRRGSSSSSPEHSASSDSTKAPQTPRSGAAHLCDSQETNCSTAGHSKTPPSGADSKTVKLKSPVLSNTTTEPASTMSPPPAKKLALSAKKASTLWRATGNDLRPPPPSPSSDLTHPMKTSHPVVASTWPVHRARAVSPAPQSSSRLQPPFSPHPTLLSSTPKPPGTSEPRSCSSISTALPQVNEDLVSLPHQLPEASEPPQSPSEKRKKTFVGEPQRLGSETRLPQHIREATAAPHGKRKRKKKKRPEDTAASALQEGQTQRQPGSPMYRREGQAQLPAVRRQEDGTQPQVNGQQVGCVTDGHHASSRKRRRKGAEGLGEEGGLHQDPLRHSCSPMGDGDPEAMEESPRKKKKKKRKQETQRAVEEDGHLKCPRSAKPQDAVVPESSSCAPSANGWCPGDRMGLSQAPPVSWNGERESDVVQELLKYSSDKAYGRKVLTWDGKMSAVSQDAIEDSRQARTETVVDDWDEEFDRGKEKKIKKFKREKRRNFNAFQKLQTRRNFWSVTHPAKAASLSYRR
Procedure, shortened: as §1

USP38 = target: T2, USP38 (UniProt Q8NB14)
T2 sequence (whole entry): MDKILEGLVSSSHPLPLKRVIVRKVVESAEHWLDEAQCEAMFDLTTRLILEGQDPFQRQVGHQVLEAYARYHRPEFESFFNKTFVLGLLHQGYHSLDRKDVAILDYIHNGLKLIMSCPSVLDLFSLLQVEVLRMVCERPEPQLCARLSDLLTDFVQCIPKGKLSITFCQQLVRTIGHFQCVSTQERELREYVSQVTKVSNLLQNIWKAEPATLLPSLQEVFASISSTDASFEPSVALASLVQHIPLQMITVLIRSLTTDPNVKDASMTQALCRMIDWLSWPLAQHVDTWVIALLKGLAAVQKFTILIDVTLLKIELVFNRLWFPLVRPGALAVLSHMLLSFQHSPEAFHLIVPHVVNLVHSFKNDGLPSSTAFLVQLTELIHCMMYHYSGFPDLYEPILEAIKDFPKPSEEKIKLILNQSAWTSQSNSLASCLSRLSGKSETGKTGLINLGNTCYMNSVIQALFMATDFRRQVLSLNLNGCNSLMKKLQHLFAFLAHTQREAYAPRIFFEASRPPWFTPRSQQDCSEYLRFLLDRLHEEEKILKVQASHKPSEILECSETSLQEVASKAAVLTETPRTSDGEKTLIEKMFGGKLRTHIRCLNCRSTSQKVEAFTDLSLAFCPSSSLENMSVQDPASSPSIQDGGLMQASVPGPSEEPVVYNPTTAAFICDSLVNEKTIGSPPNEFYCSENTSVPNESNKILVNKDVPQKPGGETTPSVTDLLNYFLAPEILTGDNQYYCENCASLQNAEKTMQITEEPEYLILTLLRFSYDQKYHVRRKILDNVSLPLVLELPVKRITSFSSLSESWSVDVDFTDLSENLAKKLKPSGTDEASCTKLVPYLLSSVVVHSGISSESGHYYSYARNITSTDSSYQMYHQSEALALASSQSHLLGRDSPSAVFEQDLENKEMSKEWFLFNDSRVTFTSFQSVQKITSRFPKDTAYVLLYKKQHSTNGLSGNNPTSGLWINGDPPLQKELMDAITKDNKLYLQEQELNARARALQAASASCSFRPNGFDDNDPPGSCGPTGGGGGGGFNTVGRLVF
Procedure, shortened: as §1

USP39 = target: T3, USP39 (UniProt Q53GS9)
T3 sequence (whole entry): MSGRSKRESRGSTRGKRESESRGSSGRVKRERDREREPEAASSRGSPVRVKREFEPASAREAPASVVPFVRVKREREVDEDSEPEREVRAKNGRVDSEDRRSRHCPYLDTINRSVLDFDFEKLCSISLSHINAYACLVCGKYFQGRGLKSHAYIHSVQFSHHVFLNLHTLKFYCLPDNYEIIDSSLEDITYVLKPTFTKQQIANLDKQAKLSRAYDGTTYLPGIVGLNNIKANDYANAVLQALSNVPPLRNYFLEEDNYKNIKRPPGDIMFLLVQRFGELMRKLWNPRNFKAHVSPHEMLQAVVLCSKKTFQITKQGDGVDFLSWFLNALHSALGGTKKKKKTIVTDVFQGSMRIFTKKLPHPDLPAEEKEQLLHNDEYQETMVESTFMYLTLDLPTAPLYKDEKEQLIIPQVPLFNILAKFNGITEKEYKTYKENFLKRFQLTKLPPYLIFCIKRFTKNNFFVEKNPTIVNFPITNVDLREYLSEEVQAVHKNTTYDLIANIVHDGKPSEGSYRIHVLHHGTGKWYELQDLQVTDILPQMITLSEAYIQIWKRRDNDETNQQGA
Procedure, shortened: as §1

USP4 = target: T4, USP4 (UniProt Q13107)
T4 sequence (whole entry): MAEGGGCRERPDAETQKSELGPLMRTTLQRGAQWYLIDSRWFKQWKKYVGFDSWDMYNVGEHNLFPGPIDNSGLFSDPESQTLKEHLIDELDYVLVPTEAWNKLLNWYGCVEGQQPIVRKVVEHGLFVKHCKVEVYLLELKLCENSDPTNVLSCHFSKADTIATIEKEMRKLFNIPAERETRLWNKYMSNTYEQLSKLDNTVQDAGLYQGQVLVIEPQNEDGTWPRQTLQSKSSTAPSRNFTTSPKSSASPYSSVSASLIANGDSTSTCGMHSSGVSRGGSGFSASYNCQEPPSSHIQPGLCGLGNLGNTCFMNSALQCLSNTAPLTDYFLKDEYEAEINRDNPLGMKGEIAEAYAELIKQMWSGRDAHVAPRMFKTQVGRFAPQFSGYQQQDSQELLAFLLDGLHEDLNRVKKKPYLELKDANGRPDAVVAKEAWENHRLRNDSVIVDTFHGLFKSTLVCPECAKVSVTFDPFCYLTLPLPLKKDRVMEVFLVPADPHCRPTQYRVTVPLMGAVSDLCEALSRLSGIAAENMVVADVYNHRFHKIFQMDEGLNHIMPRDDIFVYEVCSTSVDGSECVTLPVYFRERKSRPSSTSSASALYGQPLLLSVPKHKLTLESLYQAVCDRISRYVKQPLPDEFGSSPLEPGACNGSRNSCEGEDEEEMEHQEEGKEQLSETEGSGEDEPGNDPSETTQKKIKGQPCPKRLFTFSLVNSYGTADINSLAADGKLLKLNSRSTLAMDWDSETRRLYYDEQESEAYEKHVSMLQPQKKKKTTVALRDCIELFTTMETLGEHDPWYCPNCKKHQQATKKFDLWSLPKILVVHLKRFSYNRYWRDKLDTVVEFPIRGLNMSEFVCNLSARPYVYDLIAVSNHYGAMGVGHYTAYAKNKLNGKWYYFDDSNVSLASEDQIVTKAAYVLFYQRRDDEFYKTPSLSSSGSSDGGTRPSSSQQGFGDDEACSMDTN
Procedure, shortened: as §1

Measured: log2 ratio of Biotin-Ahx-Ub-VS probe labelling

USP34, sequence (Q70CQ2 whole entry, the tested form may be a part): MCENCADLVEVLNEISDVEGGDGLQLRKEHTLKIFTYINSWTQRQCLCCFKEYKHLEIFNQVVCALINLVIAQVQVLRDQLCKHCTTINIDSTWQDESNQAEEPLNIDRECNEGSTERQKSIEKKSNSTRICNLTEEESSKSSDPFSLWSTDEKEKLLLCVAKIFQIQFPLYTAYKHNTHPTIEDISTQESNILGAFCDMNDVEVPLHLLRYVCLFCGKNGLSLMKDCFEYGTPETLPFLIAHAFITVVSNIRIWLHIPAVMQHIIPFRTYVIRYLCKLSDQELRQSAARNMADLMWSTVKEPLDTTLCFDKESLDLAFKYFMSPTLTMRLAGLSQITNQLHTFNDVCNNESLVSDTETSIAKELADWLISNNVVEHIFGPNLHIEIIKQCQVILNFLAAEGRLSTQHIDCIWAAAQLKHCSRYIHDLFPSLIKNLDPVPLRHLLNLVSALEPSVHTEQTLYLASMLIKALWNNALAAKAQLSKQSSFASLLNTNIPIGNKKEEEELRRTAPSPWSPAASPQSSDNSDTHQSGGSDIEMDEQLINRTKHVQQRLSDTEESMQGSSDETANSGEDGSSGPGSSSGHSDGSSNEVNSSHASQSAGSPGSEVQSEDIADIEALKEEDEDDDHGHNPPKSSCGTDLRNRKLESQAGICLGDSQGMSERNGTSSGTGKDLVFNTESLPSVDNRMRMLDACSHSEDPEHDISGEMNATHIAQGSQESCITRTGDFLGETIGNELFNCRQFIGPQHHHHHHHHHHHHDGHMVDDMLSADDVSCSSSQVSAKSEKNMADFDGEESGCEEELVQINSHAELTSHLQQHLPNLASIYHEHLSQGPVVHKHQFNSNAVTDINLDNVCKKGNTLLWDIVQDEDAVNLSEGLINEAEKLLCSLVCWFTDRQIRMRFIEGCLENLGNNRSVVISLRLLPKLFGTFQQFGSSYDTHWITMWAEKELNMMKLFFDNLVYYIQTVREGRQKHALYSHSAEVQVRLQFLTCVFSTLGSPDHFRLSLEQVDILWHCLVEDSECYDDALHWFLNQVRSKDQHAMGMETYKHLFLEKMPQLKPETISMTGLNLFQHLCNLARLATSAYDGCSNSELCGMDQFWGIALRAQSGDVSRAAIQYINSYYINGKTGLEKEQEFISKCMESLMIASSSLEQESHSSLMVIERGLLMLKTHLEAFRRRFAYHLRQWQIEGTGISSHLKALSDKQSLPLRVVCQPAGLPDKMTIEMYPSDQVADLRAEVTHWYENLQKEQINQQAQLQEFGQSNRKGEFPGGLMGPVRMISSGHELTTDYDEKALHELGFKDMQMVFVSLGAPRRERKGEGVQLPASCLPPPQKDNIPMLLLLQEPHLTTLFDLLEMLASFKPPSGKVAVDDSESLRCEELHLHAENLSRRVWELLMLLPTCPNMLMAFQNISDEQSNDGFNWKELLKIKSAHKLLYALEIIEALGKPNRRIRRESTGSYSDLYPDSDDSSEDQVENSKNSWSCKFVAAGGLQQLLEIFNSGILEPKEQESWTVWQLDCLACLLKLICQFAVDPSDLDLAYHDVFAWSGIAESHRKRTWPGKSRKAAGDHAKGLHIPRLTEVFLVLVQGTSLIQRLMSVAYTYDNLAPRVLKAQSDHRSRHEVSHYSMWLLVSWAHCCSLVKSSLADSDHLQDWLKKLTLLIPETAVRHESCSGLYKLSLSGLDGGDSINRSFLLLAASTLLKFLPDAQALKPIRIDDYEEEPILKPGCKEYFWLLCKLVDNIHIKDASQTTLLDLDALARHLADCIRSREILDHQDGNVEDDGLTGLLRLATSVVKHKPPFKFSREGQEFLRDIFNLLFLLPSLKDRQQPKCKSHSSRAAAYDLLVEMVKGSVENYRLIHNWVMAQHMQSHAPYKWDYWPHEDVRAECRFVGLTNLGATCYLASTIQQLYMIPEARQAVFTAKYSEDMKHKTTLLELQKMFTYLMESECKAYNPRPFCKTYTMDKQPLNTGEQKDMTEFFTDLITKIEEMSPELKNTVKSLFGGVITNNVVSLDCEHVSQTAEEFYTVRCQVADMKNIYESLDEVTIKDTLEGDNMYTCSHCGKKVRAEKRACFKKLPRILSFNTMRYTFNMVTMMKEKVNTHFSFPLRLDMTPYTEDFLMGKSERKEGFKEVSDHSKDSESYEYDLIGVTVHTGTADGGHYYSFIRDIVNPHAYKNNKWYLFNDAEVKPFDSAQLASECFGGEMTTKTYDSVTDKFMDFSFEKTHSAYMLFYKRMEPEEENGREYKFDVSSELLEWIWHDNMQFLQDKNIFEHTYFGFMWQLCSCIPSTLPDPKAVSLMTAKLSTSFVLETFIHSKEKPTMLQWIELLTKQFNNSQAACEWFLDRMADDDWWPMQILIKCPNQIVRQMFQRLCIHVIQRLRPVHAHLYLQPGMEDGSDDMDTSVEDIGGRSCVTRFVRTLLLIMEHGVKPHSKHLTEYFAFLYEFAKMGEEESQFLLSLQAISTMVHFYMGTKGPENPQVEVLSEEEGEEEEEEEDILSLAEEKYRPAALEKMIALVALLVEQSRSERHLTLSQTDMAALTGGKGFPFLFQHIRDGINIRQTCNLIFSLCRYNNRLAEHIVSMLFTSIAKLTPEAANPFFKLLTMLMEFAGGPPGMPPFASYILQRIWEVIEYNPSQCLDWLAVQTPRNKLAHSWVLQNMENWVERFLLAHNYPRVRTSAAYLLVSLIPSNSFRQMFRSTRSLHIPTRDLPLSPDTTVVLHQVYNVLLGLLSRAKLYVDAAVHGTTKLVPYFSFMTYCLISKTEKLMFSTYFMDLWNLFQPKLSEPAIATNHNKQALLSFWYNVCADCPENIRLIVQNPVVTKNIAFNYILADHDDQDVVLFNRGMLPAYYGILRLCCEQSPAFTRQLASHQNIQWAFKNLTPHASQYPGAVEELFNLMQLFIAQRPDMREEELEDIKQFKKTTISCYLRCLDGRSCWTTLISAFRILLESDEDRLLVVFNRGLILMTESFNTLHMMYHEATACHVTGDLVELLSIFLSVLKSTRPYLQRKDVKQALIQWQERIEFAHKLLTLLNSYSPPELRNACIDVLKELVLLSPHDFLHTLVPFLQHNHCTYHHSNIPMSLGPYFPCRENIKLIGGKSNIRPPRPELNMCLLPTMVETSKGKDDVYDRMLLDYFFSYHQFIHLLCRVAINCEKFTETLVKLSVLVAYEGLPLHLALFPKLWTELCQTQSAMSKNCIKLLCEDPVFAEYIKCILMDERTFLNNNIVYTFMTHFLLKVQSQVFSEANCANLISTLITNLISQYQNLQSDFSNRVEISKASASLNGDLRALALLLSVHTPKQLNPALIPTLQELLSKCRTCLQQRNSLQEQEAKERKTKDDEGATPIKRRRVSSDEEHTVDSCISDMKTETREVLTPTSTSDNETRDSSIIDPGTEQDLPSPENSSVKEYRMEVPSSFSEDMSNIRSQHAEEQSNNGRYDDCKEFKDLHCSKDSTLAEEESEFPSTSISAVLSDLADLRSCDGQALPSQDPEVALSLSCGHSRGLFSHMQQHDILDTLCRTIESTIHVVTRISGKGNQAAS

NC(=O)C1CCCN(C(=O)CCl)C1 (stereo not given)
inactive: USP34 -0.00128 | USP36 0.0237 | USP38 -0.242 | USP39 -0.334 | USP4 -0.0203
